Holding throughout (conditions): Compound concentration 20.0 uM
Assay [1] concerns the target Tyrosine-protein kinase ABL1 (Homo sapiens) (UniProt P00519).
Assay [2] addresses Bromodomain-containing protein 4 (Homo sapiens) (UniProt O60885).
The target in assay [3] is Cyclin-dependent kinase 2 (Homo sapiens) (UniProt P24941).
For assay [4], the target named is Casein kinase I isoform delta (Homo sapiens) (UniProt P48730).
For assay [5], the target named is Glycogen synthase kinase-3 beta (Homo sapiens) (UniProt P49841).
The target of assay [6] is Mitogen-activated protein kinase 1 (Homo sapiens) (UniProt P28482).
Assay [7] addresses T1, Aurora kinase A (Homo sapiens) (UniProt O14965).
T1 sequence (whole entry): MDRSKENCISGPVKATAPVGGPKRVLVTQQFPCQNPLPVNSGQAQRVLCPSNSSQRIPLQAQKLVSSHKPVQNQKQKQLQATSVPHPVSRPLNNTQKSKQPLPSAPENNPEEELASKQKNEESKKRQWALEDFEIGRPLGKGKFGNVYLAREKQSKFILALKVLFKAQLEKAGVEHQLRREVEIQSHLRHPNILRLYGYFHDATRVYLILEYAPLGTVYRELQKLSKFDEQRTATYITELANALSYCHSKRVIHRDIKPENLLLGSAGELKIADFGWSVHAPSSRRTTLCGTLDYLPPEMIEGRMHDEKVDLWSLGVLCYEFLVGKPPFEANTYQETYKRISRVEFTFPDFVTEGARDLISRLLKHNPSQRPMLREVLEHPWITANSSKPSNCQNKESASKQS

The target of assay [8] is T2, Transcription intermediary factor 1-alpha (Homo sapiens) (UniProt O15164).
T2 sequence (whole entry): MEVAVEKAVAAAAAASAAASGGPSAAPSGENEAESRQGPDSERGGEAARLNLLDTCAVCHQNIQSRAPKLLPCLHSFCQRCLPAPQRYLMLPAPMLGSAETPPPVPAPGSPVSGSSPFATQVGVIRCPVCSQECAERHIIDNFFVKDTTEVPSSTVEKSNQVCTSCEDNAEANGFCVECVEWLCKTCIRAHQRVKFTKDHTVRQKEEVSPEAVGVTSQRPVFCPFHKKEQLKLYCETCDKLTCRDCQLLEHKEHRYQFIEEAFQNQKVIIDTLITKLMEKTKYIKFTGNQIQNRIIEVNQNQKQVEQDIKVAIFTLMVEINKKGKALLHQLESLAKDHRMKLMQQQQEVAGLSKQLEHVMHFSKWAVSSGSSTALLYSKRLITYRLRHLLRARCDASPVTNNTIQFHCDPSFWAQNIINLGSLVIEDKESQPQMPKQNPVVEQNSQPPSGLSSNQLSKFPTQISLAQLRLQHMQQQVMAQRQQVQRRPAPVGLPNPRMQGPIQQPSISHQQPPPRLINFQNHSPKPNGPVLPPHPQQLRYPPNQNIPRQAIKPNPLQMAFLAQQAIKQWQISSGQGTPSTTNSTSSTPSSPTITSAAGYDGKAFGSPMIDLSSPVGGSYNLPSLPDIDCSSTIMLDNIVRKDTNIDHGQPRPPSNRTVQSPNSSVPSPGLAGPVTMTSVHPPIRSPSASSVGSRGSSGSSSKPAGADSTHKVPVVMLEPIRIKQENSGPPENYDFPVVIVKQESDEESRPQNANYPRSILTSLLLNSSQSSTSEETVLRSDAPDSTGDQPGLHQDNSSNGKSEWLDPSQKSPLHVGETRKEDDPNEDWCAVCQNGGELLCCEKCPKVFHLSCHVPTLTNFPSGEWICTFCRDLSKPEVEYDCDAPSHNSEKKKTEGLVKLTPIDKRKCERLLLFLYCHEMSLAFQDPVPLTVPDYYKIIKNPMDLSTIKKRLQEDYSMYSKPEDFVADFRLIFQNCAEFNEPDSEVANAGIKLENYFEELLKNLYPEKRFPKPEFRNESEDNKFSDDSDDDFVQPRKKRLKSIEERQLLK

Residues, ends and D or L forms follow the SMILES beside them.

What is called ΔTm is the shift of the melting midpoint relative to a reference.

Sequence of Mitogen-activated protein kinase 1 (Homo sapiens) (P28482 whole entry): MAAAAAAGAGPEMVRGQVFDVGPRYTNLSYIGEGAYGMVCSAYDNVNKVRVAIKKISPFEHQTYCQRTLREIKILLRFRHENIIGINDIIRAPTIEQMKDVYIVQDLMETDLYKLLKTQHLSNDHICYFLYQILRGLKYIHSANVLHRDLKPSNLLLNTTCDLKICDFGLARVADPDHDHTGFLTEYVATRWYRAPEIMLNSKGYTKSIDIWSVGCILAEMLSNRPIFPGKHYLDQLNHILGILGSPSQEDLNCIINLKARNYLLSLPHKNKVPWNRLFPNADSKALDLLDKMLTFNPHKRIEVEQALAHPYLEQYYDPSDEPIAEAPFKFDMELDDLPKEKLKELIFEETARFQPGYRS
Sequence of Glycogen synthase kinase-3 beta (Homo sapiens) (P49841 whole entry, looked up): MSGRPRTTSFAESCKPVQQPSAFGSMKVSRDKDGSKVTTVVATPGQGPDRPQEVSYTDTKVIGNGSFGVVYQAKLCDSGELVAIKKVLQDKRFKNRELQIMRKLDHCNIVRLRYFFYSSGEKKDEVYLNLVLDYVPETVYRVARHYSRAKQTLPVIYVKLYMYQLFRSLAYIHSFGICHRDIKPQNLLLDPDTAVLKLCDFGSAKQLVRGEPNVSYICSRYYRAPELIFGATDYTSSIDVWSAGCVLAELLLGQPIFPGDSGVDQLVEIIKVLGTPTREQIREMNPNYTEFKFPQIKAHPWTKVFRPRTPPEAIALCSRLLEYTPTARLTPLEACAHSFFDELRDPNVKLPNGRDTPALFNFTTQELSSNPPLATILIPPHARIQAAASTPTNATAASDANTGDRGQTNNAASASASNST
Sequence of Tyrosine-protein kinase ABL1 (Homo sapiens) (P00519 whole entry): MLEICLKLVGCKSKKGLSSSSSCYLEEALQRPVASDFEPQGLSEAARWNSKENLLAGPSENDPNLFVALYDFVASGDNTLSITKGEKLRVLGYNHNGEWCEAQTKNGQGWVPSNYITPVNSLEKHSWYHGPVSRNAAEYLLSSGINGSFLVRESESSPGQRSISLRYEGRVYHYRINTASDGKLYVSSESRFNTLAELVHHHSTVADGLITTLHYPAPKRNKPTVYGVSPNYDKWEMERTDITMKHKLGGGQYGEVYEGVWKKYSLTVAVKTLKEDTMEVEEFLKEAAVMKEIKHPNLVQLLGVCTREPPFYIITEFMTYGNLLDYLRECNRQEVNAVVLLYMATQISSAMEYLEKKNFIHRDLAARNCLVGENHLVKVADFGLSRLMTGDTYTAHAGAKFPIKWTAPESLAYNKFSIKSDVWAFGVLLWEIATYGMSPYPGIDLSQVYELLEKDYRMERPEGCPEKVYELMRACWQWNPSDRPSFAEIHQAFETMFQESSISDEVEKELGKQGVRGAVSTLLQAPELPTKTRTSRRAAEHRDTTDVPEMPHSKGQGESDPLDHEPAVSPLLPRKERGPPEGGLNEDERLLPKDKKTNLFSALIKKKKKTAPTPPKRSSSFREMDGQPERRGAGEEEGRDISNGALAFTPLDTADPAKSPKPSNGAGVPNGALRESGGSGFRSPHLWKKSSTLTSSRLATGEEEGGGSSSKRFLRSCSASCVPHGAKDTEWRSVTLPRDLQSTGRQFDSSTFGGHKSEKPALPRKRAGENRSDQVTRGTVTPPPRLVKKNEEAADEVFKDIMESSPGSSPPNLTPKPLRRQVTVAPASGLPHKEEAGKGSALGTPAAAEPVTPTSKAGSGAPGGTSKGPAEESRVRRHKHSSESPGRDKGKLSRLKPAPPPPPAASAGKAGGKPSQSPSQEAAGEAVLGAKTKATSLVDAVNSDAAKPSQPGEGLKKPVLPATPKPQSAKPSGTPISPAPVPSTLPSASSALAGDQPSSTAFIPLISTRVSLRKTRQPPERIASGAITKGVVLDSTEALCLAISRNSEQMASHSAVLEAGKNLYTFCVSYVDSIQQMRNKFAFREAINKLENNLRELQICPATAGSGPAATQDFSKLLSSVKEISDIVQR
Sequence of Casein kinase I isoform delta (Homo sapiens) (P48730 whole entry, looked up, canonical isoform): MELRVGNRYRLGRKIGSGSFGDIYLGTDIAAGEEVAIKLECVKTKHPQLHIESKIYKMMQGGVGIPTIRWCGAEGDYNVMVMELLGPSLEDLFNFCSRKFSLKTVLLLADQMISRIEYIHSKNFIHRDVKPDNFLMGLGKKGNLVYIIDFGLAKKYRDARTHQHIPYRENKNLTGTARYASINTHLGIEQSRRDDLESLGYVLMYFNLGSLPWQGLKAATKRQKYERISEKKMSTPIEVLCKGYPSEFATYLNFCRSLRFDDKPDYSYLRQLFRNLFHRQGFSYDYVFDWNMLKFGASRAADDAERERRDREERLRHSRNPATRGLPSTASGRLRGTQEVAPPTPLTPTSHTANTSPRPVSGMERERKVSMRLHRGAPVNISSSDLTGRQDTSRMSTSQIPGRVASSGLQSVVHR

For the compound `Cc1c(F)c(N)cc(C(=O)Nc2cc(-n3cc(C(=O)NCCCN4CCOCC4)nn3)ccc2N2CCN(C)CC2)c1Cl`, the ΔTm was 0.14 °C in assay [1]; -3.1 °C in assay [2]; 0.07 °C in assay [3]; 0.04 °C in assay [4]; -0.82 °C in assay [5]; 0.14 °C in assay [6]. Also, the ΔTm in assay [7] is -2.25 °C; in assay [8], -0.56 °C.

As to `COc1ccccc1S(=O)(=O)Nc1ccc2c(c1)CN(C)C(=O)N2`, the ΔTm was 0.3 °C in assay [1]; 0.12 °C in assay [3]; -0.3 °C in assay [4]; -0.34 °C in assay [5]; 0.22 °C in assay [6]; -2.31 °C in assay [7]. In assay [8], the ΔTm was -0.41 °C.

For `N=C(N)NC(=O)c1cnn(-c2cccc3ncccc23)c1C1CC1`, the ΔTm in assay [1] was 0.57 °C; in assay [2], -3 °C; in assay [3] it was -0.15 °C; in assay [4], -0.36 °C; in assay [5], -0.31 °C; in assay [6] it was 0.09 °C. The ΔTm is -2.42 °C in assay [7] and -0.58 °C in assay [8].

Turning to `CNCc1ccc(-c2[nH]c3cc(F)cc4c3c2CCNC4=O)cc1`, the ΔTm was 0.58 °C in assay [1]; -1.77 °C in assay [2]; 0.36 °C in assay [3]; 0.56 °C in assay [4]; 5.05 °C in assay [5]; 0.13 °C in assay [6]. Moreover, in assay [8], the ΔTm was -0.05 °C.

In the case of `O=c1[nH][nH]c(=O)c2cc(OCC3CCCCC3)ccc12`, the ΔTm is 2.06 °C in assay [1]; -1.15 °C in assay [2]; 1.01 °C in assay [3]; -0.01 °C in assay [4]; 2.16 °C in assay [5]; 0.61 °C in assay [6]. The ΔTm is -0.19 °C in assay [7] and 1.88 °C in assay [8].

Regarding `CC(C)Nc1cc(-c2c[nH]c(C(=O)N[C@H](CO)c3cccc(Cl)c3)c2)c(Cl)cn1`, the ΔTm in assay [1] is 1.43 °C; in assay [2] it was 6.89 °C; in assay [3], 8.63 °C; in assay [4], 0.57 °C; in assay [5], 14.2 °C; in assay [6], -1.26 °C. For the same compound, the values for the ΔTm in assay [7] and in assay [8] were 13.7 °C and 0.98 °C, respectively.

`CC(=O)N[C@@H](CC(C)C)C(=O)N[C@@H](CCC(=O)O)C(=O)N[C@@H](Cc1cnc[nH]1)C(=O)N[C@H](C=O)CC(=O)O` (Ac-LEHD-aldehyde): the ΔTm was 0.07 °C in assay [1]; -2.66 °C in assay [2]; 0.05 °C in assay [3]; 0.09 °C in assay [4]; -0.79 °C in assay [5]; -0.4 °C in assay [6]. Besides, the values for the ΔTm in assay [7] and in assay [8] were -1.34 °C and -0.81 °C, respectively.

For `CS(=O)(=O)N1CCN(C(=O)c2cnc3ccc(F)cc3c2-c2ccc(C3(C#N)CC3)cc2)CC1`, the ΔTm in assay [1] worked out at 0.07 °C; in assay [2], 1.15 °C; in assay [3] it was 0.13 °C; in assay [4], 0.11 °C; in assay [5], 3.18 °C; in assay [6], 0.08 °C. Moreover, the ΔTm in assay [7] was -1.44 °C; in assay [8] it was 0.3 °C.

Take `CN(Cc1cc(Br)cc(Br)c1N)C1CCCCC1`: the ΔTm in assay [1] was -0.03 °C; in assay [2] it was -2.64 °C; in assay [3], -0.09 °C; in assay [4] it was -0.11 °C; in assay [5] it was -0.69 °C; in assay [7] it was -0.8 °C. The ΔTm in assay [8] came to 0.31 °C.

As for `N#C[C@@H]1CCCN1C(=O)CNC(=O)c1ccnc2ccc(OCCCN3CCN(C(=O)CN4CCN(CC(=O)O)CCN(CC(=O)O)CCN(CC(=O)O)CC4)CC3)cc12`, the ΔTm was 0.75 °C in assay [1]; -2.94 °C in assay [2]; 0.18 °C in assay [3]; -0.3 °C in assay [4]; -0.21 °C in assay [5]; 0.66 °C in assay [6]. Also, the ΔTm in assay [7] is -2.4 °C; in assay [8], 0.33 °C.

As for `Nc1ncnc2nc(-c3ccc(N4CCOCC4)nc3)cc(-c3cccc(Br)c3)c12`, the ΔTm is 4.32 °C in assay [1]; -3.54 °C in assay [2]; 0.07 °C in assay [3]; 2.63 °C in assay [4]; -0.95 °C in assay [5]; -0.25 °C in assay [6]. Further, the ΔTm in assay [7] was determined as 0.37 °C; in assay [8] it was 0.24 °C.

Regarding `N#Cc1cccnc1N1CCN(C(=O)c2cccc(Cc3n[nH]c(=O)c4ccccc34)c2)CC1`, the ΔTm in assay [1] is 0.57 °C; in assay [2], -2.92 °C; in assay [3] it was 0.15 °C; in assay [4] it was 0.14 °C; in assay [5], -0.23 °C; in assay [6], 0.24 °C. Also, the ΔTm was -2.06 °C in assay [7] and -0.96 °C in assay [8].
